PubChem BioAssay (NCI)
About 83,000 compounds went through this panel and 20% of them were active in at least one assay; those are over-represented in the sample as a whole.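 Negative percent growth values reflect cell death: -40 means 40% of the cells present at the start died, and -100 means all died.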 Unmarked numbers belong to inactive results. Active and inactive are the calls of the source. Rule for the calls: active = growth percent below 10; inactive = the rest.

Experiments:
Assay in all cases: NCI-60 one-dose screen, 48 h (100 = growth as untreated, 0 = no growth, -100 = all killed)
Conditions in all cases: 10 µM unless noted
NCI-H226 lung = system: NCI-H226 lung
NCI-H322M lung = system: NCI-H322M lung
HOP-62 NSCLC = system: HOP-62 NSCLC
NCI-H460 lung = system: NCI-H460 lung
HOP-92 NSCLC = system: HOP-92 NSCLC
NCI-H522 lung = system: NCI-H522 lung
A549/ATCC NSCLC = system: A549/ATCC NSCLC
786-0 renal = system: 786-0 renal
COLO 205 colon = system: COLO 205 colon
DU-145 prostate = system: DU-145 prostate
K-562 leukemia = system: K-562 leukemia
MALME-3M melanoma = system: MALME-3M melanoma
MDA-MB-231 breast = system: MDA-MB-231 breast
RXF 393 renal = system: RXF 393 renal
SF-268 CNS = system: SF-268 CNS
SF-295 CNS = system: SF-295 CNS
SF-539 CNS = system: SF-539 CNS
UACC-257 melanoma = system: UACC-257 melanoma
M14 melanoma = system: M14 melanoma
HCT-15 colon = system: HCT-15 colon

| Compound | growth (NCI-H226 lung) | growth (NCI-H322M lung) | growth (HOP-62 NSCLC) | growth (NCI-H460 lung) | growth (HOP-92 NSCLC) | growth (NCI-H522 lung) | growth (A549/ATCC NSCLC) | growth (786-0 renal) | growth (COLO 205 colon) | growth (DU-145 prostate) | growth (K-562 leukemia) | growth (MALME-3M melanoma) | growth (MDA-MB-231 breast) | growth (RXF 393 renal) | growth (SF-268 CNS) | growth (SF-295 CNS) | growth (SF-539 CNS) | growth (UACC-257 melanoma) | growth (M14 melanoma) | growth (HCT-15 colon) |
| --- | --- | --- | --- | --- | --- | --- | --- | --- | --- | --- | --- | --- | --- | --- | --- | --- | --- | --- | --- | --- |
| NS(=O)(=O)c1cccc(Nc2nc(SCC(=O)c3ccc([N+](=O)[O-])cc3)nc3ccccc23)c1 | -20.9% (active) | 82.7% | 71.9% | 36.3% | 52% | 19.3% | 70.6% | 44.6% | 83.1% | 42.8% | 19.7% | 58.6% | 55.6% | 57% | 54.5% | 36.8% | 52.2% | 88.9% | 38.5% | 34.5% |
| C[C@@H]1CN(c2ccc3ncc(C#Cc4cncc(C(=O)Nc5ccc(CN6CCN(C)CC6)c(C(F)(F)F)c5)c4)n3n2)C[C@H](C)O1 | -48.8% (active) | -19.4% (active) | -30.1% (active) | -77.7% (active) | -44.4% (active) | -78.8% (active) | -82.5% (active) | -74.8% (active) | -76.8% (active) | -97.5% (active) | -11.8% (active) | -68.9% (active) | -24.9% (active) | -92.1% (active) | -60.3% (active) | 0.595% (active) | -96.1% (active) | -19.1% (active) | -76.3% (active) | -17.2% (active) |
| C#Cc1nc(C2=C(C)C(OC(C)=O)/C(=N/OC(C)=O)C2)cs1 (stereo not given) | 96.1% | 116% | -46.9% (active) | 36.1% | -79.9% (active) | -86.2% (active) | 69.7% | -87.9% (active) | 51.3% | 67% | 15.4% | -46.5% (active) | -69.9% (active) | -19.5% (active) | -42.6% (active) | -89.8% (active) | -90.9% (active) | 85.5% | 69.2% | -11.2% (active) |
| Nc1cc(-c2c[nH]c3ccc(Cl)cc23)nc2cc(-c3c[nH]c4ccc(Cl)cc34)nn12 | 71.3% | 56.8% | 85.7% | 12.1% | 28.9% | 28.8% | 44.2% | 60.5% | 93.2% | 53.4% | 4.93% (active) | 90.6% | 49.3% | 75% | 54% | 33.6% | 65.5% | 83.9% | 48.6% | 11.1% |
| COc1ccc([C@@H]2c3[nH]c4ccccc4c3CC3C(=O)N(C4CCN(Cc5c(F)cccc5F)CC4)CC(=O)N32)c(OC)c1 (stereo not given in full) | 57% [5.26 µM] | 83.4% [5.26 µM] | 54.8% [5.26 µM] | 65.7% [5.26 µM] | 18.8% [5.26 µM] | 67.6% [5.26 µM] | 50% [5.26 µM] | -35.9% [5.26 µM] (active) | 58.3% [5.26 µM] | 70.7% [5.26 µM] | 62.2% [5.26 µM] | 68% [5.26 µM] | 62.3% [5.26 µM] | 56.4% [5.26 µM] | 55% [5.26 µM] | 67.1% [5.26 µM] | 69.8% [5.26 µM] | 77.4% [5.26 µM] | 26.4% [5.26 µM] | 47.5% [5.26 µM] |
| O=c1/c(=C\c2ccc(-c3ccccc3)o2)sc2nc(-c3ccccc3)nn12 | 109% | 105% | 92.8% | 106% | 90% | 98.3% | 103% | 99.2% | 117% | 107% | 102% | 102% | 97.9% | 115% | 96.8% | 105% | 105% | 106% | 100% | 91.8% |
| O=C1/C(=C/C2=Cc3ccccc3OC2)SC(=S)N1c1ccc(F)cc1 | 103% | 97.2% | 101% | 105% | 99.2% | 90.4% | 101% | 96.3% | 107% | 104% | 91% | 101% | 99% | 106% | 111% | 102% | 98.5% | 108% | 103% | 105% |
